Screens: PubChem, National Center for Advancing Translational Sciences (NCATS)
Rab9 prom act: Rab9 promoter activation; Huh7 Rab9 promoter-luciferase reporter, luminescence, 24 h; AID 485297; 2.8% of 320,000 active; Potency, µM (top dose mostly 9.22 µM), for the others: at the top dose activation, negative = inhibition, actives largely listed as activators; note: % of control where 0% means no effect; nearly all actives have a fitted effect of over 60% in size
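Steps: seed 1500 Huh7 Rab9-luc cells per well, rest 2 h at 37 °C; add compound in DMSO; incubate 24 h; add luciferase reagent, 10 min ambient; read luminescence.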
FLuc modulator: counter-screen for miR-21 project: firefly luciferase inhibitors or activators; P08659; purified FLuc, Km substrates, luminescence inhibition; Potency, µM (highest dose often 57.5 µM), inactives show top-dose activity change, negative = inhibition, actives largely listed as inhibitors; 6.9% of 360,000 active; AID 588342;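 note: plate controls were vehicle for no effect and reference inhibitor for full effect; nearly all actives have a fitted effect of over 55% in size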
Target sequence (P08659 whole entry, looked up): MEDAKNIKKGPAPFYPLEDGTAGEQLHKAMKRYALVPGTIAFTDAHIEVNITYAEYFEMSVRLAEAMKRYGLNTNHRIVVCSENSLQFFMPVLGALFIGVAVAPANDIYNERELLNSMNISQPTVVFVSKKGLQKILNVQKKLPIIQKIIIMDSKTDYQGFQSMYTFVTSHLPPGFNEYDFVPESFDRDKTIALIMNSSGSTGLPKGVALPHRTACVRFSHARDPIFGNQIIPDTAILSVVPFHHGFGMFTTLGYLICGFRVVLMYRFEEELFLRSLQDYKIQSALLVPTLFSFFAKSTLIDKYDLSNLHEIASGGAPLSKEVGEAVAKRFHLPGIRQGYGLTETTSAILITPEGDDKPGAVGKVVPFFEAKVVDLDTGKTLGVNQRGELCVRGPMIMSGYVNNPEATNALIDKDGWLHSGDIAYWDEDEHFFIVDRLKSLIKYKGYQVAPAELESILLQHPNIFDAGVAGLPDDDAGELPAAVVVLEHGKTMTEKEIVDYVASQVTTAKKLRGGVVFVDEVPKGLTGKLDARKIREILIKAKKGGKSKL
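Purified P. pyralis luciferase, 10 nM final, with Km-level 10 uM D-luciferin and 10 uM ATP in 50 mM Tris acetate pH 7.5, 10 mM Mg acetate, 0.01% Tween-20, 0.05% BSA; 6-point qHTS titration about 60 µM downward; luminescence read.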
ELG1 genotox: induces genotoxicity in HEK293T cells with luciferase-tagged ELG1; Potency, µM (highest dose often 46 µM), for inactives: at the highest dose activity change, positive = activation, most hits filed as activators; 1.3% of 330,000 active; HEK293T ELG1-luciferase reporter, luminescence, 16 h; note: % of control where 0% means no effect; nearly all actives have a fitted effect of over 60% in size
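ELG1-luciferase HEK293T cells, 2,000/well; compound pinned in; 16 hr, 37 °C, 5% CO2; ONE-Glo, 30 min RT; luminescence on CCD imager.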
NPC1 promoter act: NPC1 promoter activation; Huh7 NPC1 promoter luciferase reporter, 24 h; Potency, µM (titrated, usually from 9.22 µM), for inactives: at the top dose activation, actives largely listed as activators; 2.4% of 320,000 active; note: % of control where 0% means no effect; nearly all actives have a fitted effect of over 60% in size
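Cells: Huh7 expressing luciferase under the NPC1 promoter, 1500/well. Seeded 2 h, compound added, incubated 24 h at 37 °C. Luciferase reagent, 10 min ambient, then luminescence.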
ELG1 DNA repair: ELG1-dependent DNA repair inhibition | HEK293T ELG1-luciferase reporter, luminescence, 16 h; DNA damage induced by 5-fluorouridine | Potency, µM (highest dose often 46.1 µM), for inactives: top-dose activity change, negative = inhibition, hits mostly inhibitors | 2.3% of 330,000 active | AID 504467; note: % is set by controls: 0 for no effect and ±100 for the full control effect; nearly all actives have a fitted effect of over 55% in size
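Step one: seed 2,000 cells per well. Step two: pin-transfer compound or DMSO alongside 5-fluorouridine. Step three: incubate 16 hr, 37 °C, 5% CO2. Step four: add ONE-Glo, wait 30 min, read luminescence.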
SMN2 splice enh: SMN2 splice variant enhancement; HEK293 SMN2-luciferase splicing reporter, luminescence, 30-36 h; Potency, µM (series often up to 46.1 µM), without a hit: top-dose activity change, positive = activation, hits mostly activators; 2.8% of 210,000 active; note: % of control where 0% means no effect; nearly all actives have a fitted effect of over 55% in size
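qHTS luciferase splicing reporter: luminescence rises when SMN2 exon 7 is included in transfected HEK293 cells. Compound exposure lasted 30-36 h at 37C, with 4.5 mM final sodium butyrate as control, followed by a ONE-Glo read.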
Numbers without * were called inactive; ? = inconclusive; nt = no result given. Shown are actives, neighbours in structure and some others; about 9.2% of the full set was active somewhere. Calls come from the whole dose curve; as a rule, active = well fitted curve in the direction sought with a large enough effect; inconclusive = small, poorly fitted or top-dose-only effect, or another doubt; inactive = no such curve, though single readings can be large; an effect the other way counts as inactive or inconclusive. Potency is the fitted concentration of half-maximal effect.

SMILES	Rab9 prom act	FLuc modulator	ELG1 genotox	NPC1 promoter act	ELG1 DNA repair	SMN2 splice enh
Cc1oc2ccc(O)c(CN3CCCC(C)C3)c2c1C(=O)Nc1ccccc1 (stereo not given)	nt	-1%	nt	nt	nt	14%
COc1cc(CN2CCN(C(=O)c3cccc4ccccc34)CC2)cc(OC)c1O	3%	0%	0%	-5%	-15%	nt
CC(=O)N(c1ccccc1)C1CCCC1	-8%	1%	-1%	-1%	4%	-16%
Cn1c(=O)c2c(nc(N/N=C/c3cccnc3)n2Cc2ccc(F)cc2)n(C)c1=O	0%	0%	1%	-3%	2%	nt
CC(=O)c1ccc(OCc2cc(C(=O)N(C)Cc3ccccn3)no2)cc1	?	15µM*	?	?	?	nt
CN(C)c1ccc(CNC(=O)c2ccc(NC(=O)c3nsc4ccccc34)cc2)cc1	nt	2.7µM*	nt	nt	nt	nt
COc1ccccc1OCCC(=O)OCC(=O)NCc1ccc(F)cc1	nt	nt	0%	nt	8%	nt
O=C(CSc1ccccc1)N1CCc2ccccc21	3.5µM*	6.7µM*	?	3.5µM*	?	18µM*
O=C(CS(=O)(=O)c1cccc2nsnc12)Nc1cc(F)ccc1F	nt	-2%	nt	nt	nt	nt
O=C(Nc1ccc2oc(-c3ccccc3)nc2c1)c1ccccc1F	2.5µM*	?	19%	?	?	13µM*
CCN(CC)c1ccc(-c2nnc(SCC(=O)Nc3ccccc3C#N)n2-c2ccccc2)cc1	-3%	3%	-8%	-1%	?	-16%
CCC(CC)=N/N=C/c1c(O)n(CC)c2cc(C3=NNC(=O)CC3)ccc12	8%	?	0%	0%	21µM*	2%
CCCn1cc(CN2CCCC(C(=O)c3ccc4c(c3)OCO4)C2)c(C)n1 (stereo not given)	3%	-2%	0%	-2%	-6%	nt
O=C(Nc1ccc2nc3ccccc3nc2c1)c1ccc(Br)cc1	28%	-3%	-1%	19%	?	3%
N#C/C(=C\c1cc([N+](=O)[O-])c(N2CCCCC2)cc1N1CCCCC1)c1nn(-c2ccccc2)c(N)c1C#N	-1%	-2%	0%	-5%	-2%	27%
Cc1cc(C(=O)CSc2nnnn2-c2ccccc2)c(C)n1-c1ccc2c(c1)OCO2	-3%	1%	17%	-3%	-3%	-90%
CCN(CC)S(=O)(=O)N1CCC(C(=O)NCc2ccc(C)cc2)CC1	6%	-2%	-1%	0%	23%	3%
O=C(O)c1cccc(OCc2ccccc2Cl)c1	?	9.5µM*	4%	?	?	nt
CCn1cc(C(=O)N2CCCC2)c(=O)c2cc(S(=O)(=O)N3CC(C)CC(C)C3)ccc21 (stereo not given)	-4%	0%	0%	1%	1%	nt
CCn1c(C)csc1=NC(=O)c1ccccc1	?	19µM*	7%	17%	?	-10%
COc1ccc(-c2cc(C(=O)NC3CC3)c3ccccc3n2)cc1	-1%	21µM*	-1%	-4%	?	nt
COc1ccc(N=Cc2nc(-c3ccccc3)oc2OC(=O)c2ccccc2)cc1	?	11µM*	?	27%	?	119%
CCOC(=O)c1ccc(N2Cc3ccccc3C2)cc1O	?	8.5µM*	?	27%	?	nt
O=C(O)c1cc(NC(=O)c2ccccc2F)cc(NC(=O)c2ccccc2F)c1	8%	0%	2%	-2%	16%	nt
Cc1cccnc1NC(=O)COc1ccc2c(c1)CCC2	?	17µM*	9.2µM*	?	?	nt
SMILES	Rab9 prom act	FLuc modulator	ELG1 genotox	NPC1 promoter act	ELG1 DNA repair	SMN2 splice enh
CCOC(=O)C1=C(COC(=O)CCOc2cc(C)ccc2C)NC(=O)NC1C (stereo not given)	1%	-3%	1%	-4%	6%	nt
CCCN1CCN(C(=O)c2cc3c(s2)-c2ccccc2OC3)CC1	4µM*	7.6µM*	15µM*	?	?	nt
O=C(COc1cccc2cccnc12)Nc1cccc(S(=O)(=O)N2CCCC2)c1	-7%	-14%	-2%	-1%	?	nt
COc1cccc(/C=N\NC(C)=O)c1OC/C=C/c1ccccc1	-1%	-7%	-8%	-1%	21µM*	nt
O=C(N/C=C/c1ccccc1)Nc1ccc(Cl)cc1	4.5µM*	6.7µM*	?	3.5µM*	?	?
COc1ccc(NC(=O)/C=C2\SC(=O)NC2=O)cc1	-1%	12µM*	12%	6%	0%	23%
CC(COc1ccc(C(C)C)cc1)NC(=O)c1ccc(Br)o1 (stereo not given)	-3%	-3%	-8%	-2%	-3%	nt
CC(C)C(=O)OCC(=O)NCc1ccccc1Cl	-2%	17µM*	4%	?	0%	2%
O=S(=O)(c1cnc[nH]1)N1CCc2ccccc21	-3%	3%	-4%	-5%	3%	nt
Cc1ccc(/C=C/c2nc3ccccc3c(=O)[nH]2)cc1	0.35µM*	0.15µM*	?	0.5µM*	?	nt
Cc1ccc(S(=O)(=O)N2CCN(Cc3cc(Br)ccc3O)CC2)cc1	nt	-7%	nt	nt	nt	-18%
Cc1c(NS(=O)(=O)c2ccc(Cl)c(C(=O)OCC(=O)NCc3ccco3)c2)c(=O)n(-c2ccccc2)n1C	-1%	-1%	1%	-7%	-3%	16%
CC(=O)Nc1ccc(N/C=C/C(=O)c2ccc(Br)cc2)cc1	?	-15%	3%	25%	?	nt
COc1cccc(NC(=O)Nc2cccn(Cc3ccccc3)c2=O)c1	0%	17µM*	-5%	3%	-24%	-28%
COc1cc(C(=S)N2CCOCC2)cc(Br)c1OS(=O)(=O)c1ccccc1	2%	-5%	-6%	-5%	16µM*	nt
Cc1nc([N+](=O)[O-])c(C(=O)OCc2ccc(C#N)cc2)n1C	6%	0%	-1%	-2%	-1%	16%
CC(C)(C)c1cc(NC(=O)CSc2nnc(NCc3ccccc3)s2)n(-c2ccccc2)n1	0%	19µM*	-12%	-1%	23µM*	-35%
CCOC(=O)c1cnn2c(C)cc(-c3ccccc3)nc12	3.5µM*	19µM*	9.2µM*	?	?	32µM*
Cc1cccnc1Nc1nc(-c2ccc(O)cc2)cs1	3.5µM*	6.7µM*	?	?	?	25µM*
O=C(N/N=C/c1ccc(-n2ccnc2)cc1)c1cccs1	?	12µM*	?	?	?	nt
